Source: PubChem
The full list was thinned out, with hits kept by preference.
CRE-bla Fsk = alters forskolin-stimulated CRE reporter signaling in CHO cells; 2.5% of 71,000 active; AID 662; Potency, µM (series often up to 38.2 µM), actives largely listed as activators; CHO CRE-bla reporter (cAMP response element driving beta-lactamase), forskolin EC10, beta-lactamase ratio; active means well fitted activation curve with a large enough effect in the signal ratio, with a control signal flat, not every such curve was filed as active; inconclusive means small, poorly fitted or top-dose-only effect, or effect the other way, or a change in a side signal; the % refers to the signal ratio
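The 460nm/530nm emission ratio after CCF4 loading defined %Activity, from which AC50 values were obtained. CRE-bla CHO cells received compound dilution series together with an EC10 level of NKH 477 for 3 hours at 37 degrees Celsius.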
Imprint erasure = induces erasure of genomic imprints in mouse ES cells; mouse ES Peg3-LacZ reporter, beta-gal luminescence, 40 h; Potency, µM (titrated, usually from 60.7 µM), hits mostly activators; AID 1948; 0.02% of 110,000 active
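Gelatin-coated wells received 300 freshly trypsinized female ES cells with a Peg3LacZ-Neo reporter on the maternal allele, then incubated 40 hours at 37C. BetaGlo was added for 5 minutes at room temperature before a single luminescence read.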
IkB sig inh = suppresses IkB signaling in ABC-DLBCL reporter cells; ABC-DLBCL IkBa-CBG/CBR dual luciferase ratio, 4 h; response scale: scaled: untreated 0%, proteasome inhibitor 100%; Potency, µM (top dose mostly 57.1 µM); 0.04% of 110,000 active; AID 445; active means well fitted curve in the direction sought with a large enough effect in the signal ratio, not every such curve was filed as active; inconclusive means small, poorly fitted or top-dose-only effect, or a change in a side signal; the % refers to the signal ratio;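 further: the direction sought is a rising ratio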
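Luminescence ratio of IκBα-fused green versus native red beetle luciferase in OCI-Ly3 cells, 4 h post-doxycycline with compound; red signal alone, scaled from basal (0%) to zero light (-100%), flagged nonspecific or cytotoxic effects.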
ERK AVP inh = blocks ERK signaling stimulated by vasopressin. HEK293-V1b, vasopressin-stimulated pERK AlphaScreen. Potency, µM (series often up to 57.5 µM), most hits filed as inhibitors. 0.99% of 72,000 active; further: nearly all actives have a fitted effect of over 55% in size
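Phosphorylated ERK1/2 detected via AlphaScreen bead proximity in lysates of V1b-expressing HEK293 cells given 25 nM vasopressin for 5 min after 30 min compound exposure (37 °C). AC50 from Hill equation; basal DMSO 0%, vasopressin 100%.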
Large screens that a line does not name were inactive; ! = a repeat was not active. Unless noted, the call rests on the fitted dose curve; in most records, active means well fitted curve in the direction sought with a large enough effect; inconclusive means small, poorly fitted or top-dose-only effect, or another doubt; inactive means no such curve, though single readings can be large; an effect the other way counts as inactive or inconclusive.

Cc1ccccc1-n1c(=O)cc(N2CCN(Cc3ccccc3)CC2)[nH]c1=O	CRE-bla Fsk 15.8µM (no result: ERK AVP inh)
CCOC(=O)CNC(=O)c1cn(CC)c(=O)c2cc(OC)c(OC)cc12	CRE-bla Fsk 5.01µM
O=C(Nc1ccc2nc(-c3cccs3)[nH]c2c1)c1cccs1	CRE-bla Fsk 3.16µM, IkB sig inh inconclusive
CC1(C)Cc2c(sc3c2c(=N)n(Cc2ccco2)c(=O)n3Cc2ccccc2)CO1	CRE-bla Fsk inconclusive, IkB sig inh inconclusive
N#CC1=C(N)Oc2n[nH]c(-c3ccncc3)c2C1c1ccsc1 (stereo not drawn)	CRE-bla Fsk inconclusive, ERK AVP inh 10µM
CCCn1c(C)nc2c(Nc3ccccc3)nc(C)nc21	CRE-bla Fsk 12.6µM, ERK AVP inh inconclusive (no result: IkB sig inh)
C=C(C)C(O)C(CC/C=C(\C)C(=O)OCC)OC (stereo not drawn)	none (no result: CRE-bla Fsk, Imprint erasure, IkB sig inh)
CC(C)C1C(C#N)=C(N)Oc2n[nH]c(-c3cccs3)c21 (stereo not drawn)	IkB sig inh inconclusive, ERK AVP inh 15.8µM
Cc1nn(-c2ccccn2)c2c1C(c1ccsc1)C1=C(CCCC1=O)N2 (stereo not drawn)	CRE-bla Fsk 3.2µM, IkB sig inh inconclusive
Cc1ccc2[nH]c(=O)c3cc(C(=O)N(C)Cc4ccco4)sc3c2c1	CRE-bla Fsk 10µM, IkB sig inh inconclusive
CCOC(=O)CNC(=O)c1cn(C)c(=O)c2cc(OC)c(OC)cc12	CRE-bla Fsk inconclusive
O=C(NCCc1ccccc1)c1ccc(-n2cnnn2)cc1	none
CCc1nnc(NC(=O)CSc2nc3c(cc2C#N)CCC3)s1	CRE-bla Fsk 1.58µM
O=C(Nc1nc(-c2nc3ccccc3s2)cs1)c1ccc(S(=O)(=O)N2CCOCC2)cc1	CRE-bla Fsk inconclusive, IkB sig inh inconclusive, ERK AVP inh 3.16µM
COCCCNC(=O)c1cc2c(-c3ccc(Cl)cc3)nn(C)c2s1	CRE-bla Fsk 3.16µM
C[C@H](O)[C@H](O)[C@@H](O)c1cnc2nc(N)[nH]c(=O)c2n1	none (no result: Imprint erasure, ERK AVP inh)
COc1cccc(-c2cc(C(F)(F)F)n3nc(-c4ccc(C)cc4)cc3n2)c1	none (no result: CRE-bla Fsk, ERK AVP inh)
CCOC(=O)Cc1nnc(NC(=O)CSc2nnc3c4ccccc4n(C)c3n2)s1	CRE-bla Fsk 3.16µM
CCCCCn1c(Sc2nc3ccccc3s2)nc2c1c(=O)[nH]c(=O)n2C	CRE-bla Fsk 12.6µM, ERK AVP inh inconclusive
Nc1ccn([C@H]2O[C@H](CO)[C@@H]3[O][Sn]([c]4ccccc4)([c]4ccccc4)[O][C@H]32)c(=O)n1	none
CCn1cc(C(=O)NCCCOC)c2cc(OC)c(OC)cc2c1=O	CRE-bla Fsk inconclusive
COc1ccc(-c2coc3ccc(O[C@@H]4O[C@@H](COC(C)=O)[C@@H](OC(C)=O)[C@@H](OC(C)=O)[C@H]4OC(C)=O)cc3c2=O)cc1	CRE-bla Fsk inconclusive (no result: Imprint erasure, ERK AVP inh)
C[n+]1cc2c3c(ccc2c2ccc4cc5c(cc4c21)OCO5)OCO3	CRE-bla Fsk inconclusive, IkB sig inh inconclusive, ERK AVP inh 25.1µM!
Cc1cc2ncn(C3CC(=O)N(Cc4ccccc4)C3=O)c2cc1C (stereo not drawn)	CRE-bla Fsk inconclusive, ERK AVP inh 32µM
O=C(Nc1nc(-c2ccc(S(=O)(=O)N3CCCC3)cc2)cs1)c1cccs1	IkB sig inh inconclusive, ERK AVP inh 15.8µM
CCn1c(=O)cc(OCC(=O)Nc2ccccc2N2CCN(C)CC2)c2ccccc21	CRE-bla Fsk 10µM
CCOc1ccc(-c2noc(-c3ccncc3)n2)cc1OCC	CRE-bla Fsk 20µM
CCOC(=O)c1c(NC(=O)c2cc(CC(C)C)on2)sc(C(C)=O)c1C	none (no result: CRE-bla Fsk, ERK AVP inh)
Cc1cc(C)c2c(n1)nn1c(NCCN3CCOCC3)cc(C)nc21	CRE-bla Fsk inconclusive
COCCn1c(=O)c(-c2cccc(C#N)c2)nc2cnc(Oc3ccc(OC)cc3)nc21	CRE-bla Fsk 16µM, ERK AVP inh inconclusive
O=C1[C@@H]2[C@H]3[C@H](O)[C@H](O)C/C(=N/OCc4ccccc4)[C@@H]3CC[C@H]2C(=O)N1c1ccc(F)cc1F	none (no result: CRE-bla Fsk, Imprint erasure, IkB sig inh)
COc1cc2c(cc1OC)/C(=C/C#N)NC(C)(C)C2	CRE-bla Fsk 2µM, ERK AVP inh inconclusive
c1ccc(-c2csc(Nc3nc(N4CCOCC4)nc(N4CCOCC4)n3)n2)cc1	CRE-bla Fsk 2µM
Oc1c(C(c2ccco2)N2CCN(C(c3ccccc3)c3ccccc3)CC2)sc2ncnn12 (stereo not drawn)	CRE-bla Fsk 10µM, IkB sig inh inconclusive (no result: ERK AVP inh)
CCCc1cc(C(=O)Nc2sc(C(C)=O)c(C)c2C(=O)OCC)no1	CRE-bla Fsk 0.63µM
COc1cc2cc(Oc3ccc4ccc(=O)oc4c3)c(=O)oc2cc1O	CRE-bla Fsk 25.1µM
CCc1cccc(NC(=O)CS(=O)Cc2nc(-c3ccc(C)cc3)oc2C)c1 (stereo not drawn)	CRE-bla Fsk inconclusive, IkB sig inh inconclusive, ERK AVP inh 31.6µM
O=C(/C=C/c1ccc(O)cc1)c1ccc(O)cc1O	none (no result: CRE-bla Fsk, IkB sig inh)
CCCN1C[C@@H](CSC)C[C@H]2c3cccc4[nH]cc(c34)C[C@@H]21	none (no result: Imprint erasure)
CCCCS(=O)(=O)/C=C\C=C/S(=O)(=O)CCCC	CRE-bla Fsk inconclusive, IkB sig inh inconclusive, ERK AVP inh 3.16µM
C=C(CO)[C@H]1Cc2c(ccc3c2O[C@H]2COc4cc(OC)c(OC)cc4[C@@H]2C3=O)O1	CRE-bla Fsk inconclusive (no result: Imprint erasure, ERK AVP inh)
Cc1cc(N2CCN(S(=O)(=O)c3ccccc3)CC2)c2ccccc2n1	CRE-bla Fsk inconclusive, IkB sig inh inconclusive, ERK AVP inh 31.6µM
CN1[C@@H]2CC(OC(=O)[C@@H](CO)c3ccccc3)C[C@@H]1[C@H]1O[C@H]12 (stereo partly drawn)	none
O=C1OC2(c3cc(Br)c(O)c(Br)c3Oc3c2cc(Br)c(O)c3Br)c2c(Cl)c(Cl)c(Cl)c(Cl)c21	CRE-bla Fsk inconclusive, ERK AVP inh inconclusive
COc1ccc(N(CC(=O)Nc2cc(OC)ccc2OC)S(=O)(=O)c2c(C)nn(C)c2C)cc1	CRE-bla Fsk 5.01µM
Oc1cc(O)cc(/C=C\c2ccc(O)c(O)c2)c1	none (no result: Imprint erasure)
Cc1c(C(=O)Nc2ccc3oc(-c4cccnc4)nc3c2)oc2ccccc12	CRE-bla Fsk 2.51µM (no result: Imprint erasure)
C(=N\c1c(-c2ccccc2)nc2n1CCS2)/c1ccccc1	ERK AVP inh 20µM
COCCn1c(=O)c(-c2ccccc2)nc2cnc(OC)nc21	CRE-bla Fsk 13µM
CCCNc1nc2c(c(=O)[nH]c(=O)n2C)n1Cc1ccc(F)cc1	CRE-bla Fsk 10µM (no result: ERK AVP inh)
C[C@H](C(=O)c1ccccc1)[C@@H](c1ccccc1)N1CCOCC1	none (no result: Imprint erasure)
CCCCCn1c(=NC(C)=O)c(C#N)cc2c(=O)n3ccccc3nc21	CRE-bla Fsk 3.16µM
FC(F)(F)c1ccccc1-c1cncnc1-n1ccnc1	none
COC(=O)c1[nH]c2ccc(C)cc2c1NC(=O)CN1CCN(c2ccccc2)CC1	CRE-bla Fsk inconclusive, IkB sig inh inconclusive, ERK AVP inh 13µM
C=CCC1(O)C=CCC2C3C4C(OC(C)(C)C)C2C1C34 (stereo not drawn)	none (no result: CRE-bla Fsk, Imprint erasure, IkB sig inh)
COc1cc(NS(C)(=O)=O)ccc1Nc1c2ccccc2nc2ccccc12	CRE-bla Fsk 15.8µM
CCOC(=O)c1c(N)n(CCOC(=O)c2cccs2)c2nc3ccccc3nc12	CRE-bla Fsk 10µM, IkB sig inh inconclusive
Cn1cc(C(=O)c2ccc(F)cc2)cc1-c1nc2ccccc2n1C	IkB sig inh inconclusive, ERK AVP inh 25.1µM
Cc1noc(C)c1-c1nc(Nc2ccc(F)cc2)c2ccccc2n1	none
O=C1NC(=O)c2cc(Nc3ccccc3)c(Nc3ccccc3)cc21	ERK AVP inh 31.6µM (no result: CRE-bla Fsk, IkB sig inh)
O=C1CCCC=C1[C@@H](O)C1CCCCC1	none (no result: CRE-bla Fsk, Imprint erasure, IkB sig inh)
